Test results as given in PubChem BioAssay (NCATS).
Records with an inconclusive call do not appear. A number with no mark means an inactive call. Calls of active or inactive are those of the source. The call rests on the fitted dose curve; in most records, active means well fitted curve in the direction sought with a large enough effect; inconclusive means small, poorly fitted or top-dose-only effect, or another doubt; inactive means no such curve, though single readings can be large; an effect the other way counts as inactive or inconclusive.

Columns and labels:
SKOV3 = assay: Primary qHTS to identify gynecologic anti-cancer compounds using libraries of approved drugs and bioactive compounds (AID 1345084); details: Gynecologic cancer cell panel viability, ATPlite luminescence, 48 h; series mostly up to 57.5 µM; further: potency means the concentration at half of the fitted maximal effect; nearly all actives have a fitted effect of over 55% in size
Summary of the method: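 Cytotoxicity screen measuring ATP content by luciferase luminescence. Each compound is applied at five concentrations for 48 h at 37 C with 5% CO2.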

[1] = Drug repurposing screens with cells derived from glioblastoma tumor samples (AID 1345199); details: GBM patient neurospheres viability, ATP luminescence, 48 h; further: nearly all actives have a fitted effect of over 40% in size; further: potency means the concentration at half of the fitted maximal effect; on activity, negative = cell killing: on the % scale 0 is the no-effect control and ±100 the full control effect
Summary of the method: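 Primary testing used CD133+ neurospheres from four GBM patients, seven concentrations, 48 h exposure and ATP-based viability; confirmation added three slower-growing patient lines.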

[2] = qHTS assay to identify inhibitors of the type 1 interferon - major histocompatibility complex class I in skeletal muscle: Counter screen cell viability and HiBit confirmation (AID 1347412); details: iHSKM muscle cells + IFN-b, HiBiT or CellTiter-Glo, 24 h; HiBiT; at 45.9 µM (top of the series); further: on the % scale 0 is the no-effect control and ±100 the full control effect; nearly all actives have a fitted effect of over 60% in size
Summary of the method: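 CRISPR HLA-B*08:01-HiBit immortalized human myoblasts (C25cl48) stimulated with 4 ng/ml IFN-beta and compounds (12-point 1:3, top 46 uM final) for 24 h at 37 C. Duplicate plates read by HiBit lytic luminescence or CellTiter Glo ATP.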

[3] = at 20 µM (top of the series), tumour line C

Structure (SMILES): CNC1CCC(N(Cc2cccc(-c3ccncc3)c2)C(=O)c2sc3ccccc3c2Cl)CC1 (stereo not given)
- Potency (SKOV3): 25.1 µM (active)

Structure (SMILES): NCC1CCC(C(=O)O)CC1 (stereo not given)
- activity, negative = cell killing [1, 3]: 25.1%
- activity, negative = cell killing ([1]; at 21.2 µM (top of the series), tumour line B): -5.15%
- activity, negative = cell killing ([1]; at 21.2 µM (top of the series), tumour line D): -6.32%
- activity, negative = cell killing ([1]; at 21.3 µM (top of the series), tumour line A): -17.9%

Structure (SMILES): Clc1ccc(COC(Cn2ccnc2)c2ccc(Cl)cc2Cl)c(Cl)c1 (stereo not given)
- activity, negative = cell killing [1, 3]: -15.2%
- Potency ([1]; tumour line D): 14.1 µM (active)

Structure (SMILES): N#CC(c1ccc(Cl)cc1)c1c(Cl)cc(-n2ncc(=O)[nH]c2=O)cc1Cl (stereo not given)
- Potency ([1]; tumour line C): 16.4 µM (active)

Structure (SMILES): Fc1ccc(C(c2ccc(F)cc2)N2CCN(CC=Cc3ccccc3)CC2)cc1
- Potency ([1]; tumour line D): 11.2 µM (active)

Structure (SMILES): OC(c1cc(C(F)(F)F)nc2c(C(F)(F)F)cccc12)C1CCCCN1 (stereo not given)
- activity change, negative = inhibition [2]: -11.4%
